# Reference: PubChem BioAssay (Tox21)
# Values joined by “and” are separate entries in the source; they are usually repeats but may differ in a detail not shown here. Equal values may be shown once. Results filed as inconclusive are left out. A call without a number means that no potency is given here. Some compounds were tested as several samples or in several runs, with calls that do not always agree. Active and inactive are the calls of the source. Unless noted, calls come from the whole dose curve; as a rule, active = well fitted curve in the direction sought with a large enough effect in the repeat runs; inconclusive = weak or mixed curves; inactive = no such curve, though single readings can be large; an effect the other way counts as inactive or inconclusive.
# Experiments:
# [1] = biological target: Thyrotropin-releasing hormone receptor (Homo sapiens) (UniProt P34981); assay: qHTS assay to identify small molecule agonists of the thyrotropin-releasing hormone receptor (TRHR) signaling pathway (AID 1346891; calls by dose curve;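 note: HEK293 cells expressing TRHR with calcium dye readout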); conditions: TRHR-HEK293 calcium fluorescence, agonist mode; series mostly up to 57.6 µM
# Chain of Thyrotropin-releasing hormone receptor (Homo sapiens) (P34981 whole entry, looked up): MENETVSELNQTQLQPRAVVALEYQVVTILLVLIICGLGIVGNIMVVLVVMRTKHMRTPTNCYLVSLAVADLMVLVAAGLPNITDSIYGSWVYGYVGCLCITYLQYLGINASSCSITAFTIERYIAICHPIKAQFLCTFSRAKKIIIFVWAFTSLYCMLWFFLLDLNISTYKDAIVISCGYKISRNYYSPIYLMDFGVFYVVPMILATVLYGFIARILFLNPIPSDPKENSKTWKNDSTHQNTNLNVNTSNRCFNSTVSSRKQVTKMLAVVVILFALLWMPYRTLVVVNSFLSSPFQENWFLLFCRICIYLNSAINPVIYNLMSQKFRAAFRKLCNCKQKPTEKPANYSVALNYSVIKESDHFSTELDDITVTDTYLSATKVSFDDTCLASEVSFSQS
# Outline: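 In 1536-format, 1500 TRHR-Hek293 cells per well grew 18 h, took up calcium dye for 2 h at 37 °C, received compound, and were read kinetically; 15-point titrations, triplicates.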
# [2] = Human pregnane X receptor (PXR) small molecule agonists, qHTS cell viability counter screen (AID 1346977); conditions: PXR-Luc HepG2 viability, CellTiter-Fluor, 24 h; series mostly up to 92.4 µM; note: nearly all actives have a fitted effect of over 50% in size
# Outline: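 Readout is CellTiter-Fluor fluorescence from PXR-Luc HepG2 cells. Plated cells rested 5hr, then were treated with compounds for 24hr at 37C and 5% CO2, with reagent present during the last hour.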
# [3] = Caspase-3/7 induction in HepG2 cells by small molecules, qHTS assay (AID 1346978); conditions: HepG2 caspase-3/7 activation, Caspase-Glo luminescence, 17 h; series mostly up to 92.4 µM; note: nearly all actives have a fitted effect of over 15% in size
# Outline: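 Wild-type HepG2 cells (2,000/well) were settled 5 h at 37 C, 5% CO2, then exposed to compounds in DMSO for 17 h. Caspase-3/7 activity was read by luminescence 30 min after adding Caspase-Glo 3/7 reagent at room temperature.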
# [4] = Caspase-3/7 induction in CHO-K1 cells by small molecules, qHTS cell viability counter screen (AID 1346979); conditions: CellTiter-Fluor fluorescence, 17 h; series mostly up to 92.4 µM; note: nearly all actives have a fitted effect of over 35% in size; note: potency is the fitted concentration of half-maximal effect
# Outline: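 To flag cytotoxic compounds, treated CHO-K1 wild-type cells were given CellTiter-Fluor at 16hr and read fluorescently after 1hr at 37C; the caspase-3/7 luminescence was measured in these same wells.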
# [5] = Caspase-3/7 induction in CHO-K1 cells by small molecules, qHTS assay (AID 1346980); conditions: CHO-K1 caspase-3/7 induction, Caspase-Glo luminescence, 17 h; series mostly up to 92.4 µM; note: nearly all actives have a fitted effect of over 15% in size
# Outline: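 Wild-type cells were seeded at 1,500 per well and settled 5 hr at 37 C, 5% CO2, then exposed to DMSO-dissolved compounds for 17 hr. Caspase-Glo 3/7 reagent was added, and luminescence was read after 30min at room temperature.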
# [6] = Caspase-3/7 induction in HepG2 cells by small molecules, qHTS cell viability counter screen (AID 1346981); conditions: CellTiter-Fluor fluorescence, 17 h; series mostly up to 92.4 µM; note: nearly all actives have a fitted effect of over 30% in size; note: potency is the fitted concentration of half-maximal effect
# Outline: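 HepG2, WT, 2,000 cells/well; 5 hr pre-incubation 37 C/5% CO2; compound pin-transferred from DMSO; 16 hr exposure; CellTiter-Fluor, 1 hr; fluorescence read.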
# [7] = biological target: Nuclear receptor subfamily 1 group I member 2 (Homo sapiens) (UniProt O75469); assay: Human pregnane X receptor (PXR) small molecule agonists, qHTS assay (AID 1346982); conditions: PXR-Luc HepG2, CYP3A4 luciferase reporter, 24 h; series mostly up to 92.4 µM; note: nearly all actives have a fitted effect of over 35% in size; note: potency is the fitted concentration of half-maximal effect
# Chain of Nuclear receptor subfamily 1 group I member 2 (Homo sapiens) (O75469 whole entry, looked up): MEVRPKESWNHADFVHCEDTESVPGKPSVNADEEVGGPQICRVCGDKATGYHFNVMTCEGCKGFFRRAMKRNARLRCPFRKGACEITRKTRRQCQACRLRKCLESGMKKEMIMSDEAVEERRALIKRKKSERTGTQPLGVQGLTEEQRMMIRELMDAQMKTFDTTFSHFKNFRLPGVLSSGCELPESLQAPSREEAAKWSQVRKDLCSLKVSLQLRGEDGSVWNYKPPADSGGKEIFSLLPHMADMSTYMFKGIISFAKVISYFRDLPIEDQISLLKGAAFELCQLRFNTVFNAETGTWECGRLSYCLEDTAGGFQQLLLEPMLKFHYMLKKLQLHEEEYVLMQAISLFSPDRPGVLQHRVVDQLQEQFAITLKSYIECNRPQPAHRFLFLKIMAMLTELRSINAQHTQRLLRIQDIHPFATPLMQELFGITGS
# Outline: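 Luciferase signal from ONE-Glo (30 min, room temperature) measured activation of hPXR-driven CYP3A4 reporter expression in PXR-Luc HepG2 cells treated with compounds for 24 hr at 37 C.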
# [8] = biological target: Acetylcholinesterase (Homo sapiens) (UniProt P22303); assay: Acetylcholinesterase (AChE) small molecule antagonists: colormetric cell-based qHTS assay (AID 1347395; calls by dose curve; note: nearly all actives have a fitted effect of over 30% in size; note: potency is the fitted concentration of half-maximal effect); conditions: SH-SY5Y cells AChE activity, colorimetric (Ellman); series mostly up to 115 µM
# Chain of Acetylcholinesterase (Homo sapiens) (P22303 whole entry, looked up): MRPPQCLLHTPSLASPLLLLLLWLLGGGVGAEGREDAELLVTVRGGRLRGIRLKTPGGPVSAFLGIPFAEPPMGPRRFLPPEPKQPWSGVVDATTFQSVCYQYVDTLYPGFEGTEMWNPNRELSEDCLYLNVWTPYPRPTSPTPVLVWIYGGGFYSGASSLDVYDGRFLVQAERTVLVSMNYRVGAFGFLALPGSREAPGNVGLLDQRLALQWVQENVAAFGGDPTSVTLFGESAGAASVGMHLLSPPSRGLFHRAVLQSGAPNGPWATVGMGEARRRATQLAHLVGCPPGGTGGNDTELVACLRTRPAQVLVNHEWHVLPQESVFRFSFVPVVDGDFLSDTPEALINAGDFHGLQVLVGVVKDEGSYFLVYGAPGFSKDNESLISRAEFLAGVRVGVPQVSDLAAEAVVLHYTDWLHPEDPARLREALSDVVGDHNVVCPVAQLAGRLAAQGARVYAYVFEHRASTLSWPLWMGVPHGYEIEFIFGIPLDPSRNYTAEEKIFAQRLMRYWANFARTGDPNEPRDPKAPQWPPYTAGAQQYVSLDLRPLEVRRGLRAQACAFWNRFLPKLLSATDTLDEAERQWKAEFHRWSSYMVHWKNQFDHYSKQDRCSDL
# Outline: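 Neuroblastoma line SH-SY5Y supplied the enzyme; cells were preincubated with compound for 30 min at 37 C and 5% CO2. Acetylthiocholine with DTNB was then added for 90 min at 37 C, and thiocholine was measured by colour.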
# [9] = biological target: Acetylcholinesterase (Homo sapiens) (UniProt P22303); assay: Acetylcholinesterase (AChE) small molecule antagonists: enzyme-based qHTS assay (AID 1347397; calls by dose curve; note: nearly all actives have a fitted effect of over 55% in size; note: potency is the fitted concentration of half-maximal effect); conditions: Potency: AChE enzyme activity inhibition; series mostly up to 115 µM
# Outline: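 Recombinant human AChE, dispensed at 50 mU/mL, was preincubated with Tox21 10K compounds or DMSO vehicle for 30 min at room temperature. DTNB plus acetylthiocholine was then added, and thiocholine was measured colorimetrically after a further 10 min.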
# [10] = biological target: Nuclear receptor subfamily 1 group I member 2 (Rattus norvegicus) (UniProt Q9R1A7); assay: Rat pregnane X receptor (rPXR) activation by small molecules, qHTS assay (AID 1346983); conditions: rPXR luciferase reporter cells, One-Glo luminescence, 24 h; max activation: stronger effect = higher value; note: nearly all actives have a fitted effect of over 20% in size
# Chain of Nuclear receptor subfamily 1 group I member 2 (Rattus norvegicus) (Q9R1A7 whole entry, looked up): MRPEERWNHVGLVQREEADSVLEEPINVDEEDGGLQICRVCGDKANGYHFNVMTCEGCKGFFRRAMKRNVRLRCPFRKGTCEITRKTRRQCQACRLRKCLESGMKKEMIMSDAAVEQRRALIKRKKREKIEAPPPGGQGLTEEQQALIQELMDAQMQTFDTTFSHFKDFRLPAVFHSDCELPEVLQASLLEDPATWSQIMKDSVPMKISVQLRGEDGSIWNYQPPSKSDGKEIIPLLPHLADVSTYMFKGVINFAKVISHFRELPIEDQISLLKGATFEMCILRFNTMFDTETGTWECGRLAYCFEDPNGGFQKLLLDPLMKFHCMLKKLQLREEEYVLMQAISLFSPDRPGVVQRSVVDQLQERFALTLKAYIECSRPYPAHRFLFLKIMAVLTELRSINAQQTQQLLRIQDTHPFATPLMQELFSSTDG
# Outline: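 Cell-based rPXR luciferase reporter assay, 2,000 cells per well, rested 5hr at 37 C before compound addition in DMSO, then 24 hr at 37 C. One-Glo reagent was added and luminescence read after 30 min at room temperature.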
SMILES,outcome [1],Potency [2],outcome [3],Potency [4],outcome [5],Potency [6],Potency [7],Potency [8],Potency [9],max activation [10]
Cl[C@H]1OCCO[C@@H]1Cl,inactive,inactive,inactive,inactive,inactive,inactive,inactive,inactive,–,–
CN(C)C(=O)Nc1cccc(C(F)(F)F)c1,inactive,inactive,inactive,inactive,inactive,inactive,inactive,inactive,inactive,–
FC(F)(F)c1ccc(Cl)cc1,inactive,inactive,inactive,inactive,inactive,inactive,inactive,inactive,–,–
O=[N+]([O-])c1ccc(Cl)cc1,inactive,inactive,inactive,48.2 µM (active) and inactive,inactive,inactive,inactive,inactive,inactive,–
COc1nc(NC(C)C)nc(NC(C)C)n1,inactive,inactive,inactive,inactive,inactive,inactive,30.7 µM (active) and 54.5 µM (active),inactive,inactive,–
C=CC(=O)OCCCCCC(C)C,inactive,inactive,inactive,inactive,inactive,inactive,inactive,inactive,–,–
CC(C)CCCCCCOC(=O)c1ccccc1C(=O)OCCCCCCC(C)C,inactive,inactive,inactive,inactive,inactive,inactive,inactive,inactive,–,–
Cc1cccc(C)c1NC(=O)CN1CCCC1=O,inactive,inactive,inactive,inactive,inactive,inactive,inactive,inactive,inactive,–
O=C(O)CCCc1ccc(N(CCCl)CCCl)cc1,inactive,inactive,inactive,34.5 µM (active) and 21.7 µM (active) and 21.1 µM (active),inactive,54.7 µM (active) and inactive,inactive,inactive,–,–
Cc1ccc(N=C=O)cc1N=C=O,inactive,inactive,inactive,inactive,inactive,inactive,60.9 µM (active) and inactive,inactive,–,–
CN(C)C(=O)Cl,inactive,inactive,inactive,inactive,inactive,inactive,inactive,inactive,inactive,–
CCOP(=S)(OCC)Oc1ccc([N+](=O)[O-])cc1,inactive,inactive,inactive,inactive,inactive,inactive,49.2 µM (active),64.1 µM (active) and 13.8 µM (active),24.5 µM (active),–
CN(C)C(=O)C(c1ccccc1)c1ccccc1,inactive,inactive,inactive,inactive,inactive,inactive,inactive and 19.3 µM (active),inactive,–,–
Cl/C=C/Cl,inactive,inactive,inactive,inactive,inactive,inactive,inactive and 29.6 µM (active),inactive,–,–
OCc1ccco1,inactive,inactive,inactive,inactive,inactive,inactive,inactive,inactive,–,–
O=C(O)C(Br)Br,inactive,inactive,inactive,inactive,inactive,inactive,inactive,inactive,inactive,–
N#Cc1ccccn1,inactive,inactive,inactive,inactive,inactive,inactive,inactive,inactive,inactive,–
C=CC(=O)OCC(CC)CCCC (stereo not given),–,inactive,inactive,inactive,inactive,inactive,–,–,–,–
C=C(C)C(=O)OCC(CC)CCCC (stereo not given),–,inactive,inactive,inactive,inactive,inactive,inactive,inactive,inactive,–
CCCCCCCCCCCCCCCCCC(=O)O,–,inactive,inactive,inactive,inactive,inactive,30.4 µM (active) and inactive,–,–,–
CN1C(=O)CCS(=O)(=O)C1c1ccc(Cl)cc1 (stereo not given),–,inactive,inactive,inactive,inactive,inactive,inactive,inactive,–,–
Cc1cc(Cl)ccc1OC(C)C(=O)O (stereo not given),–,inactive,inactive,–,inactive,inactive,inactive,inactive,–,–
CCSC(=O)N1CCCCCC1,–,inactive,inactive,inactive,inactive,inactive,inactive,inactive,–,–
CNC(=O)O/N=C(\SC)C(=O)N(C)C,–,inactive,inactive,inactive,inactive,inactive,inactive,1.55 µM (active) and 1.42 µM (active),2.45 µM (active) and 2.82 µM (active),–

SMILES,outcome [1],Potency [2],outcome [3],Potency [4],outcome [5],Potency [6],Potency [7],Potency [8],Potency [9],max activation [10]
O=C(O)C1C(C(=O)O)C2(Cl)C(Cl)=C(Cl)C1(Cl)C2(Cl)Cl (stereo not given),–,inactive,inactive,inactive,inactive,inactive,inactive,inactive,–,–
C/C=C/c1ccc2c(c1)OCO2,–,inactive,inactive,inactive,inactive,inactive,inactive,inactive,inactive,–
Nc1ncc([N+](=O)[O-])s1,–,inactive,inactive,30.9 µM (active) and inactive,inactive,54.9 µM (active) and inactive,inactive,inactive,–,–
CN(C)NC(=O)CCC(=O)O,–,inactive,inactive,inactive,inactive,inactive,inactive,inactive,–,–
Oc1ccc(Cl)cc1,inactive,inactive,inactive,inactive,inactive,inactive,–,–,–,1.52% (inactive)
COC(=O)Nc1cccc(OC(=O)Nc2cccc(C)c2)c1,–,inactive,inactive,inactive,inactive,inactive,10.9 µM (active),inactive,–,–
[N-]=[N+]=CC(=O)OC[C@H](N)C(=O)O,–,inactive,inactive,inactive,inactive,inactive,inactive,inactive,inactive,–
CCOP(=S)(OCC)Oc1cc(C)nc(C(C)C)n1,inactive,inactive,inactive,inactive,inactive,inactive,–,31.9 µM (active) and 71 µM (active) and inactive,–,0.813% (inactive)
Cc1ccc(N)cc1,–,inactive,inactive,inactive,inactive,inactive,4.35 µM (active) and 29.6 µM (active) and 27.3 µM (active),–,–,–
O=C/C=C/c1ccccc1,inactive,inactive,inactive,inactive,inactive,inactive,–,inactive,inactive and 64 µM (active),2.2% (inactive)
CC(=O)C1CCOC1=O (stereo not given),–,inactive,inactive,inactive,inactive,inactive,inactive,inactive,–,–
CC(C)c1cccc(C(C)C)c1O,inactive,inactive,inactive,inactive,inactive,inactive,–,inactive,inactive,–
Nc1cccc(Cl)c1,–,inactive,inactive,inactive,inactive,inactive,inactive,inactive,inactive,–
CNC(=O)O/N=C/C(C)(C)S(C)=O (stereo not given),inactive,inactive,inactive,49.2 µM (active) and inactive,inactive,–,inactive,322 nM (active) and 354 nM (active),572 nM (active) and 316 nM (active),–
c1ccc2c(c1)CCCC2,inactive,inactive,inactive,inactive,inactive,inactive,inactive,inactive,inactive,–
Cc1ccccc1N,–,inactive,inactive,inactive,inactive,inactive,inactive and 54.5 µM (active),–,–,–
CC[N+](=O)[O-],–,inactive,inactive,inactive,inactive,inactive,inactive,inactive,–,–
Nc1cc(Cl)cc(Cl)c1,inactive,inactive,inactive,inactive,inactive,inactive,inactive,inactive,inactive,–
C=CCN=C=S,–,inactive,inactive,inactive,inactive,inactive,55.7 µM (active) and inactive,inactive,–,0.185% (inactive)
Cc1cccc(N)c1,inactive,inactive,–,inactive,inactive,inactive,54.6 µM (active) and inactive,inactive,inactive,–
NNc1ccccc1,–,inactive,inactive,inactive,inactive,inactive,61 µM (active) and inactive,–,–,-1.33% (inactive)
OCC(O)CCl (stereo not given),–,inactive,inactive,inactive,inactive,inactive,inactive,inactive,inactive,–
Clc1cnc(Oc2ccc(Oc3ncc(Cl)cc3Cl)cc2)c(Cl)c1,–,inactive,inactive,inactive,inactive,inactive,inactive,inactive,inactive,–
C[C@]12CC[C@H](O)CC1=CC[C@@H]1[C@@H]2CC[C@]2(C)C(=O)CC[C@@H]12,–,inactive,inactive,inactive,inactive,inactive,54.5 µM (active) and 48.6 µM (active) and inactive,inactive,inactive,-3.38% (inactive)
